# The campaign covered roughly 69,000 compounds. About 8,600 (12%) showed an effect of 50% or more. For the sample, strong results were picked, then their nearest neighbours and some compounds at random.
# System: Plasmodium berghei
# Assay: Screen against P. berghei liver stage (PbLuc), transformed with Luciferase, at 10uM
# Format: functional, HepG2
# Conditions: tested at 10 uM
row,Structure (SMILES),INHIBITION [%]
1,CSc1nnc(CNC(=O)Nc2ccccc2Br)n1C,19.8
2,COc1cccc(OC2CN(C(=O)c3ccnc(OC)c3)C2)c1,49.9
3,O=C(NCCCN1CCOCC1)Nc1cnc2cc(Cl)ccc2c1O,35.8
4,Cc1nc(CCN)cc(N2CCC(O)(c3ccc(Cl)cc3)CC2)n1,80.8
5,CCn1cnnc1CNC(=O)c1ccc(Br)cc1F,56.5
6,O=c1c2cc3c(cc2nnn1Cc1ccccc1Cl)OCCO3,57.3
7,Cc1nc(CN2C[C@@H]3CN(C(=O)c4cccn4C)C[C@@H]3C2)cs1,16.1
8,CO[C@@H]1CC[C@H]2[C@H]1OCCN2Cc1ccc(F)cc1,25.3
9,CC(NC(=O)NCCCn1cncn1)c1ccncc1 (stereo not drawn),33
10,Cc1nn(CC(=O)Nc2ccon2)c(C)c1Br,40.8
11,CCOc1cc(=O)n2c(c1C(=O)OCc1ccc(F)cc1)CCCC2,-3.77
12,Cc1cc(C(N)=O)nc(C2(C)CCCN2Cc2cnn(C)c2)n1 (stereo not drawn),18.3
13,COc1ccc(CN(Cc2cccnc2)CC2CCCO2)c(OC)c1 (stereo not drawn),22.2
14,COCc1ccccc1C(=O)N1CCCC1Cn1nc(C)cc1C (stereo not drawn),-72.745
15,N[C@@H](Cc1ccccc1)c1nnc(S(=O)(=O)Cc2ccc(Cl)cc2)o1,15.4
16,CCC(C)(C)NC(=O)Cn1nnc(CN(C)C(=O)c2ccccc2)n1,29.6
17,CN(C)Cc1nn(C)c2c1CCN(C(=O)c1cnccn1)C2,-43.1
18,Cc1nc(C)n(CC2CN(Cc3cccs3)Cc3nccn3C2)n1 (stereo not drawn),47.4
19,CC(C)c1nc2n(n1)CC(NCc1nnc(C3CC3)o1)CC2 (stereo not drawn),-2.53
20,CC(=O)Nc1nc(C2CN(C(=O)C3CCC3)C2)cs1,37.6
21,CCOC(=O)C1CCN(C(=O)CN2CCCC2c2cc(C)no2)CC1 (stereo not drawn),-15.1

row,Structure (SMILES),INHIBITION [%]
1,COCCc1ncc(CNC2(c3ccc(Cl)cc3)CC2)cn1,-57.4
2,CN(C)C(=O)N1CCC2(CC(=O)N(c3ccc4c(c3)OCO4)C2)C1 (stereo not drawn),-4.02
3,CN(CCOc1cccc(F)c1)CC(=O)Nc1ccncc1,21.55
4,O=C(c1ccc(-c2cccc3c2CCNC3)o1)N1CCCC1,9.56
5,Oc1ccccc1CN1CCC(n2cc(-c3ccc(F)cc3)nn2)CC1,55
6,c1ccc(-c2nc(CCNCc3ccccn3)co2)cc1,34.4
7,Cn1ccnc1CN1CCCN(C(=O)c2ccc(O)nc2)CC1,-24.3
8,CC(c1ncc(-c2ccccc2)o1)N1CCN(C(=O)N(C)C)CC1 (stereo not drawn),48.2
9,O=C(CCc1cn[nH]c1)N1C[C@@H](CN2CCCCCC2)[C@@H](CO)C1,36.6
10,C[C@@H]1CN(c2nc(O)cc(Cc3ccccc3F)n2)C[C@H](C)O1,15.5
11,CC(C)n1ccc(C(=O)NCC(O)c2c(Cl)cccc2Cl)n1 (stereo not drawn),24.3
12,Cc1cc(C(=O)N2CCc3nc(N4CCOCC4)nc(C)c3C2)c(C)o1,55.7
13,Fc1cccc(-c2nc(CN3CCCC3Cn3cncn3)co2)c1 (stereo not drawn),7.12
14,COC(=O)c1cccc(NS(=O)(=O)c2cnc(NC(C)=O)s2)c1,22.9
15,CSc1nccc(N2CCC(NCc3ccc4nsnc4c3)CC2)n1,76.9
16,Cc1nnc(NC(=O)NCc2ccc(N3CCOCC3)nc2)s1,-43.6
17,CCn1cc(CN2CCCC(COc3ccccc3F)C2)cn1 (stereo not drawn),69.3
18,Cc1noc(CN(C)c2nc(-c3ccco3)nc3c2CCN(C)CC3)n1,28.8
19,Cc1cc(NC(=O)CO)nn1-c1ccc(Cl)cc1Cl,19.8
20,C[C@H]1C(=O)NC[C@H]2CN(Cc3ccccc3)C[C@H]21,-9.27
21,O=C(C1CCC2(CCN(CC3CCOCC3)CC2)O1)N1CCCCO1 (stereo not drawn),38.3

row,Structure (SMILES),INHIBITION [%]
1,Cc1noc(C)c1CN1CCC(c2ccnn2CCO)CC1,-43.5
2,CN(C)C(=O)N1CCN(CCCc2ccccc2)[C@H]2CS(=O)(=O)C[C@H]21,-11.5
3,OC1CCN(C2CCN(Cc3cnc(-c4cccs4)nc3)CC2)CC1,25.1
4,CN(C)S(=O)(=O)N1CC[C@]2(O)CCN(c3nc4ccccc4s3)C[C@@H]2C1,11.3
5,CCc1nc(CS(=O)(=O)Cc2noc(C3CC3)n2)cs1,34
6,O=C1CCN(C(=O)c2ncoc2-c2ccco2)c2ncccc2N1,15.1
7,COc1ccc(CN2CC[C@H]3[C@H]2CCN3C(=O)c2cnn(C)c2)cc1,39.8
8,CN1CCN(C(=O)COCc2nc(-c3ccncc3)no2)CC1,11.4
9,CC(C)C(O)CNC(=O)Nc1cnn(C(C)C)c1 (stereo not drawn),-4.73
10,Clc1ccc(CNc2cnn(CCN3CCOCC3)c2)cc1Cl,56
11,CCNC(=O)N1CCC(Nc2nccc(NCC)n2)CC1,20.4
12,COc1ccccc1C1(CNCc2ccc(C#N)cc2)CCOCC1,29.6
13,O=C(NC1CC1)C1CCc2nnc(-c3cccc(C(F)(F)F)c3)n21 (stereo not drawn),17.6
14,CN(C)C(=O)CO[C@@H]1CC[C@H]2[C@H]1OCCN2c1ncc(F)cn1,64.3
15,CC(C(=O)NC(N)=O)N1CCN(c2ccc(C#N)cc2F)CC1 (stereo not drawn),-45
16,COC[C@@]12CCO[C@@H]1CCN(C(=O)C1CCOCC1)C2,13.1
17,COCCN(C)C[C@@H]1CN(C(=O)c2ccc(C)c(Cl)c2)C[C@@H]1CO,13.1
18,CC(C)(C)OC(=O)N[C@H]1CCN(c2cncc(Br)c2)C1,22
19,O=C(c1ccncn1)N1C[C@H]2CCC[C@@]2(COCC2CCOCC2)C1,64.9
20,c1cn(-c2cnc(C3CCNCC3)cn2)cn1,26.8
21,CNc1cncc(C2CCCN2Cc2ccnc(C)n2)n1 (stereo not drawn),48.6

# Reference: ChEMBL document CHEMBL4513216, “Probing the Open Global Health Chemical Diversity Library for Multistage-Active Starting Points for Next-Generation Antimalarials” (ACS Infect Dis, 2020)
